# Experimental data from the supplement of paper PMC8728848.
# Many of the other results were omitted from the sample, so the strongest signals are more common in it than they were.
# B1: SSR2 (Sclerotium rolfsii) (protein)
# chain: MVYKITVRVYQTNPDAFFHPVEKTVWKYANGGTWSITDDQHVLTMGGSGTSGTLRFHADNGESFTATFGVHNYKRWCDIVTNLAADETGMVINQQYYSQKNREEARERQLSNYQVKNAKGRNFQIVYTEAEGNDLHANLIIG
# Key:
# Assay in all cases: glycan array binding signal (z-score within array); higher = stronger binding
# Conditions in all cases: glycan notation: IUPAC condensed, linker removed
# [1] = biological target: Fuc(a1-2)Gal(b1-3)GalNAc(b1-4)[Neu5Ac(a2-3)]Gal(b1-4)Glc
# Method in brief: (§1)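 From the Consortium for Functional Glycomics database, 3228 arrays were curated, keeping only those whose protein sequence was available. Binding is given as a within-array Z-score averaged across arrays sharing a protein sequence and across linkers. Negative Z-scores can be read as non-binding.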
# [2] = biological target: Fuc(a1-2)Gal(b1-4)GlcNAc(b1-3)Gal(b1-4)GlcNAc(b1-2)Man(a1-3)[Fuc(a1-2)Gal(b1-4)GlcNAc(b1-3)Gal(b1-4)GlcNAc(b1-2)Man(a1-6)]Man(b1-4)GlcNAc(b1-4)GlcNAc
# Method in brief: as §1
# [3] = biological target: Fuc(a1-2)Gal(b1-4)[Fuc(a1-3)]GlcNAc(b1-3)Gal(b1-4)[Fuc(a1-3)]GlcNAc(b1-3)Gal(b1-4)[Fuc(a1-3)]GlcNAc
# Method in brief: as §1
# [4] = biological target: Fuc(a1-2)[Gal(a1-3)]Gal(b1-4)GlcNAc(b1-3)GalNAc
# Method in brief: as §1
# [5] = biological target: Fuc(a1-2)[Gal(a1-3)]Gal(b1-4)GlcNAc(b1-3)[Fuc(a1-2)[Gal(a1-3)]Gal(b1-4)GlcNAc(b1-6)]GalNAc
# Method in brief: as §1
# [6] = biological target: Fuc(a1-2)[GalNAc(a1-3)]Gal(b1-4)GlcNAc(b1-2)Man
# Method in brief: as §1
# [7] = biological target: Fuc(a1-2)[GalNAc(a1-3)]Gal(b1-4)GlcNAc(b1-6)GalNAc
# Method in brief: as §1
# [8] = biological target: Fuc(a1-3)[Gal3S(b1-4)]GlcNAc6S
# Method in brief: as §1
# Fuc(b1-3)GlcNAc = biological target: Fuc(b1-3)GlcNAc
# Method in brief: as §1
# Gal(a1-3)Gal(b1-4)GlcNAc = biological target: Gal(a1-3)Gal(b1-4)GlcNAc
# Method in brief: as §1
# [9] = biological target: Gal(a1-4)Gal(b1-4)GlcNAc(b1-3)Gal(b1-4)Glc
# Method in brief: as §1
# [10] = biological target: Gal(b1-3)GalNAc(a1-3)[Fuc(a1-2)]Gal(b1-4)Glc
# Method in brief: as §1
# [11] = biological target: Gal(b1-3)GalNAc(a1-3)[Fuc(a1-2)]Gal(b1-4)GlcNAc
# Method in brief: as §1
# [12] = biological target: Gal(b1-3)GlcNAc(a1-3)Gal(b1-4)GlcNAc
# Method in brief: as §1
# [13] = biological target: Gal(b1-3)GlcNAc(b1-2)[Gal(b1-3)GlcNAc(b1-6)]Man(a1-6)[Gal(b1-3)GlcNAc(b1-2)Man(a1-3)]Man(b1-4)GlcNAc(b1-4)GlcNAc
# Method in brief: as §1
# [14] = biological target: Gal(b1-3)[Fuc(a1-4)]GlcNAc(b1-2)Man
# Method in brief: as §1
# [15] = biological target: Gal(b1-3)[Fuc(a1-4)]GlcNAc(b1-3)Gal(b1-3)[Fuc(a1-4)]GlcNAc
# Method in brief: as §1
# Gal(b1-4)Gal = biological target: Gal(b1-4)Gal
# Method in brief: as §1
# [16] = biological target: Gal(b1-4)GalNAc(a1-3)[Fuc(a1-2)]Gal(b1-4)GlcNAc
# Method in brief: as §1
# [17] = biological target: Gal(b1-4)GlcNAc(b1-2)Man(a1-3)[Gal(b1-4)GlcNAc(b1-2)Man(a1-6)][GlcNAc(b1-4)]Man(b1-4)GlcNAc(b1-4)[Fuc(a1-6)]GlcNAc
# Method in brief: as §1
# [18] = biological target: Gal(b1-4)GlcNAc(b1-2)Man(a1-3)[GlcNAc(b1-4)][Gal(b1-4)GlcNAc(b1-2)Man(a1-6)]Man(b1-4)GlcNAc(b1-4)GlcNAc
# Method in brief: as §1
# [19] = biological target: Gal(b1-4)GlcNAc(b1-2)Man(a1-6)[GlcNAc(b1-2)Man(a1-3)]Man(b1-4)GlcNAc(b1-4)GlcNAc
# Method in brief: as §1
# [20] = biological target: Gal(b1-4)GlcNAc(b1-2)[Gal(b1-4)GlcNAc(b1-6)]Man(a1-6)[GlcNAc(b1-4)][Gal(b1-4)GlcNAc(b1-2)[Gal(b1-4)GlcNAc(b1-4)]Man(a1-3)]Man(b1-4)GlcNAc(b1-4)[Fuc(a1-6)]GlcNAc
# Method in brief: as §1
# [21] = biological target: Gal(b1-4)GlcNAc(b1-3)Gal(b1-4)GlcNAc(b1-2)[Gal(b1-4)GlcNAc(b1-3)Gal(b1-4)GlcNAc(b1-6)]Man(a1-6)[Gal(b1-4)GlcNAc(b1-3)Gal(b1-4)GlcNAc(b1-2)Man(a1-3)]Man(b1-4)GlcNAc(b1-4)[Fuc(a1-6)]GlcNAc
# Method in brief: as §1
# [22] = biological target: Gal(b1-4)GlcNAc(b1-3)GalNAc
# Method in brief: as §1
# Gal3S(b1-3)GalNAc = biological target: Gal3S(b1-3)GalNAc
# Method in brief: as §1
# Gal4S(b1-4)GlcNAc = biological target: Gal4S(b1-4)GlcNAc
# Method in brief: as §1
# Gal6P(b1-4)GlcNAc = biological target: Gal6P(b1-4)GlcNAc
# Method in brief: as §1
# GalNAc(b1-4)GlcNAc6S = biological target: GalNAc(b1-4)GlcNAc6S
# Method in brief: as §1
binder,measurement,setting,value
B1,glycan array binding signal (z-score),[1],-0.282
same,glycan array binding signal (z-score),[2],-0.273
same,glycan array binding signal (z-score),[3],-0.294
same,glycan array binding signal (z-score),[4],-0.285
same,glycan array binding signal (z-score),[5],-0.277
same,glycan array binding signal (z-score),[6],-0.275
same,glycan array binding signal (z-score),[7],-0.297
same,glycan array binding signal (z-score),[8],-0.279
same,glycan array binding signal (z-score),Fuc(b1-3)GlcNAc,-0.269
same,glycan array binding signal (z-score),Gal(a1-3)Gal(b1-4)GlcNAc,-0.292
same,glycan array binding signal (z-score),[9],-0.285
same,glycan array binding signal (z-score),[10],3.93
same,glycan array binding signal (z-score),[11],2.96
same,glycan array binding signal (z-score),[12],-0.278
same,glycan array binding signal (z-score),[13],-0.286
same,glycan array binding signal (z-score),[14],-0.286
same,glycan array binding signal (z-score),[15],-0.272
same,glycan array binding signal (z-score),Gal(b1-4)Gal,-0.288
same,glycan array binding signal (z-score),[16],-0.279
same,glycan array binding signal (z-score),[17],-0.287
same,glycan array binding signal (z-score),[18],-0.259
same,glycan array binding signal (z-score),[19],3.34
same,glycan array binding signal (z-score),[20],-0.266
same,glycan array binding signal (z-score),[21],-0.229
same,glycan array binding signal (z-score),[22],-0.281
same,glycan array binding signal (z-score),Gal3S(b1-3)GalNAc,4.27
same,glycan array binding signal (z-score),Gal4S(b1-4)GlcNAc,-0.297
same,glycan array binding signal (z-score),Gal6P(b1-4)GlcNAc,-0.287
same,glycan array binding signal (z-score),GalNAc(b1-4)GlcNAc6S,-0.294
